# CBX7 inh: CBX7 chromodomain binding inhibitors, primary screen, biochemical, AlphaScreen | normalised signal (fraction of DMSO) (no concentration beside the values) | AlphaScreen His6-CBX7 / biotin-H3K27me3 peptide binding; stronger effect = lower value | Chromobox protein homolog 7 (Homo sapiens), O95931 | 66,000 tested, 1.1% active | AID 1224903, 2016; in the data active = normalised signal below about 0.5
# Target sequence (O95931 whole entry, looked up): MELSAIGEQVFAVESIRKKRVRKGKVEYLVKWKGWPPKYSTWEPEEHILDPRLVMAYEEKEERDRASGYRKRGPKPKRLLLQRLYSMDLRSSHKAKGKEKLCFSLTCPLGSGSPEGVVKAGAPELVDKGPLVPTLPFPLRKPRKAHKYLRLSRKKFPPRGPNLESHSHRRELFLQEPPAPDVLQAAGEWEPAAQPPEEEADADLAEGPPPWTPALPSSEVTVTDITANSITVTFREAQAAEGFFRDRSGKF
# Numbers without * were called inactive. The entries come from a sample that favours hits as a whole.
SMILES,CBX7 inh
Cc1nnc(NC(=O)c2ccc(S(=O)(=O)N3CC(C)OC(C)C3)cc2)o1 (stereo not drawn),0.00659*
Fc1ccc(Nc2nc(-c3ccc(Cl)cc3)cs2)cc1,0.822
O=C(NC1CCCCC1)NS(=O)(=O)c1ncn(Cc2ccccc2)n1,1.07
Cc1ccc2[nH]c3c(c2c1)CCCC3NCc1ccc(F)cc1 (stereo not drawn),0.428*
O=C(Cc1ccccc1)Nc1ccc2oc(-c3ccc(Cl)cc3Cl)nc2c1,1.1
COc1ccccc1Nc1ncc(C(=O)NCCc2ccc(Cl)cc2)c2ccccc12,1.02
Cc1oc(-c2ccc(Cl)cc2)nc1C(=O)NCCCN1CCCC(C)C1 (stereo not drawn),1.02
CCc1cc(-c2[nH]ncc2-c2ccc3c(c2)OCCO3)c(O)cc1OC,0.381*
Cc1c(C(=O)NCCc2ccc(Cl)cc2)oc2ccc(S(=O)(=O)N3CCCCC3)cc12,1.01
Cc1ccn2c(NC3CCCCC3)c(-c3cccnc3)nc2c1,1.09
COC(=O)CNc1c(-c2ccccn2)nc2ccccn12,0.281*
COc1ccc(C)cc1S(=O)(=O)NCCc1c(C)[nH]c2ccc(Br)cc12,1.06
CC(C)c1ccc2oc(-c3ccc(NC(=O)c4ccc(Cl)cc4)cc3)nc2c1,0.97
CC(C)c1cc(C(=O)Nc2cnn(Cc3ccc(Cl)cc3Cl)c2)no1,0.979
c1ccc(-c2csc(Nc3cccc4ccccc34)n2)cc1,0.821
COc1ccc(OC)c(NC(=O)c2c(NCc3cccs3)sc3c2CCC3)c1,0.951
O=C(Nc1ncn[nH]1)c1ccccc1O,0.169*
COc1ccc(OC)c(NC(=O)c2c(NCc3ccc(OC)c(OC)c3)sc3c2CCC3)c1,0.707
COc1ccc(-n2cnc3cc(NCc4cccc(OC)c4OC)ccc32)cc1,0.198*
O=C(C1CCC1)N1CCc2cc(S(=O)(=O)NCCCN3CCN(Cc4ccccc4)CC3)ccc21,1
COc1ccc(-c2csc(Nc3cccc(C(F)(F)F)c3)n2)cc1F,0.747
CCN(CCCNC(=O)Cc1cn(C)c2ccccc12)c1cccc(C)c1,0.316*
Cc1nc(NC(=O)c2ccccc2)sc1-c1csc(Nc2ncccn2)n1,1.03
COc1ccc(NCC(O)Cn2c(C)c(C)c3ccccc32)c(OC)c1 (stereo not drawn),0.547
N=c1n(CCO)c2ccccc2n1CCOc1ccccc1Cl,0.964
SMILES,CBX7 inh
O=C(CN1CCN(Cc2ccc(Cl)cc2)C1=O)N1CCCCCC1,1.05
COc1ccc(OC)c(NCC(O)Cn2c3ccccc3c3ccccc32)c1 (stereo not drawn),0.302*
CCn1cnc2cc(NCc3ccc(OC)c(OC)c3)ccc21,0.951
Cc1c(C)n(CC(O)CNCc2ccccc2)c2ccccc12 (stereo not drawn),0.819
CCc1ccc(NC(=O)CCc2c(C)nc3nc(C)nn3c2C)cc1,0.974
CCCN1C(=O)C(O)(CC(=O)c2ccc(C(C)C)cc2)c2cc(Br)ccc21 (stereo not drawn),0.136*
COc1ccccc1NC(=O)c1c(NCc2sccc2C)sc2c1CCCCC2,0.551
COc1ccc(-c2nnc(NC(=O)c3ccc(S(=O)(=O)N4CC(C)OC(C)C4)cc3)o2)cc1 (stereo not drawn),0.527
CCCc1cc(-c2[nH]ncc2-c2ccc3c(c2)OCCO3)c(O)cc1OC,0.292*
Cc1[nH]c2c(C)cccc2c1CCNS(=O)(=O)c1cc(Cl)ccc1Cl,0.921
N#Cc1ccccc1NC(=O)CSc1nc2ccccc2[nH]1,0.926
COc1ccc(S(=O)(=O)NCCc2c(C)[nH]c3ccc(C)cc23)cc1,0.454*
COc1cc(OC)c(NC2c3ccccc3C(=O)N2c2ccc(C)cn2)cc1Cl (stereo not drawn),0.414*
Cc1ccc(CNC(=O)c2ccc3c(c2)N(Cc2ccc(F)cc2)C(=O)c2ccccc2S3=O)cc1 (stereo not drawn),0.517
Oc1ccccc1-c1nc(Nc2ccccc2Cl)c2ccccc2n1,1.02
Cc1ccccc1-c1noc(-c2cc(-c3ccncc3)nc3ccccc23)n1,0.746
Nc1nonc1-c1noc(-c2cccc(COc3ccc(Cl)cc3Cl)c2)n1,1.03
COc1ccc(-c2nc(NC(=O)CCC(=O)c3ccccc3)sc2C)cc1,1.08
CN(C)c1ccc(Nc2nc(-c3ccccc3)cs2)cc1,0.337*
CCN(CCCNC(=O)CC(C(=O)N1CCc2ccccc21)n1ccnc1)c1cccc(C)c1 (stereo not drawn),0.225*
O=C(Nc1c(C(=O)Nc2ccccc2Cl)cnn1-c1ccccc1)c1cccs1,0.94
CCCCCCCNC(=O)CCC1CC(=O)Nc2ccccc21 (stereo not drawn),0.964
O=C(NC1CCCC1)c1ccc(CNc2c(N3CCCCC3)c(=O)c2=O)cc1,0.908
COc1ccccc1Nc1nc(-c2ccccc2)c2ccccc2n1,2.28
Cc1ccc(S(=O)(=O)N2CCC(C(=O)N3CCC(C(=O)NCCc4ccccc4)CC3)CC2)cc1,0.886
SMILES,CBX7 inh
Oc1ccc(-c2nc(-c3ccc(-c4ccccc4)cc3)c(-c3ccc(-c4ccccc4)cc3)[nH]2)cc1,0.613
Cc1ccc(CNC(=O)CNc2ccccc2-c2nc3ccccc3[nH]c2=O)cc1,1.02
CCOc1ccccc1OCCc1c(C)n[nH]c1C,0.937
Cc1ccc(NC(=O)CC2Nc3cc(C)c(C)cc3NC2=O)cc1C (stereo not drawn),0.996
Cc1c(C(=O)Nc2ccc(Br)cc2F)oc2ccc(S(=O)(=O)N3CCOCC3)cc12,1.03
O=C(CN1CCCC1)Nc1c2c(nc3c1CCC3)CCC2,0.27*
Cc1cc(NC(=O)c2ccccc2F)ccc1NC(=O)c1ccccc1,0.931
CC(C)CCNC(=O)CN1CCN(Cc2ccc(F)cc2)C1=O,1.01
CCOc1ccc(NCc2nc3ccccc3n2CCOc2ccccc2C)cc1,0.599
CC(C)CCNC(=O)c1ccc2c(c1)N(Cc1ccccc1)C(=O)c1ccccc1S2,0.896
Cc1cc(=O)oc2c(CN3CCCC3)c(O)ccc12,1.08
COc1ccc(OC)c(CNc2sc3c(c2C(=O)Nc2cc(OC)ccc2OC)CCCC3)c1,0.579
Cc1ccc(S(=O)(=O)Nc2nc3ccccc3nc2N2CCN(C)CC2)cc1,1
O=C(Nc1ccc2c(c1)OCO2)C(c1ccccc1)N(Cc1ccccc1)c1ccccc1 (stereo not drawn),0.927
O=C(CSc1oc(-c2cccs2)nc1S(=O)(=O)c1ccc(Cl)cc1)NCC1CCCO1 (stereo not drawn),0.933
CCN(C(=O)Cn1nc(Cc2ccncc2)c2ccccc2c1=O)c1cccc(C)c1,0.955
CCOc1ccccc1-c1nc(-c2ccc(NC(=O)c3ccncc3)cc2)no1,0.947
O=C(CCN1C(=O)c2cccnc2C1=O)Nc1cccc(F)c1,0.443*
COc1ccccc1CNC(=O)c1sc2ncn(CC(=O)N3CCCC(C)C3)c(=O)c2c1C (stereo not drawn),1.06
Cc1ccc(OCc2nc(C#N)c(N3CCC(C)CC3)o2)cc1,0.515
CCc1ccc2oc(-c3ccc(NC(=O)c4cc(OC)cc(OC)c4)cc3)nc2c1,0.952
CCc1ccccc1NC(=O)c1cnn(-c2ccc(F)cc2)c1C1CCN(C(=O)OC(C)(C)C)CC1,0.973
Cc1cc(C)c(NC(=O)CSc2nccn2-c2cccc(Cl)c2)c(C)c1,0.877
O=C(Nc1ccc2oc(-c3cccnc3)nc2c1)c1ccc(-c2ccc(F)cc2)o1,0.99
Cc1cccc2nc(-c3ccsc3)c(Nc3ccc4c(c3)OCO4)n12,0.78
CCc1ccc(S(=O)(=O)Nc2ccc3oc4c(c3c2)CC(C(C)(C)C)CC4)cc1 (stereo not drawn),0.783

# Compound activity: PubChem BioAssay, Bradner/Qi Labs at DFCI
